Test results published in article PMC7155171, “Probing the Open Global Health Chemical Diversity Library for Multistage-Active Starting Points for Next-Generation Antimalarials” (ACS Infectious Diseases, 2020).

Legend:
[1] = tested on: P. berghei liver stage (PbLuc); parameters: species or system HepG2-A16-CD81; P. berghei luciferase sporozoite infection of hepatocytes, liver stage luminescence; conditions: inhibitor; for PbLuc primary screen (10uM): inhibition % (n=1): 48 h
[2] = tested on: HepG2-A16-CD81 hepatocytes; parameters: Uninfected hepatocyte viability, CellTiter-Glo luminescence; conditions: cytotoxicity primary screen, inhibitor

SMILES	PbLuc primary screen (10uM): inhibition % (n=1) [1] [%]	PbLuc primary screen (2uM): inhibition % (n=1) [1] [%]	HepG2 toxicity primary screen (10uM): inhibition % (n=1) [2] [%]
Cc1cccc(C2N3CCC4(CC3)c3[nH]c5ccccc5c3CCN24)n1 (stereo not drawn) [DDD01058402]	-19.7	38.22	8.06
COc1ccc(-c2c(C)nn3c(N)c(C#N)nnc23)cc1 [DDD01035158]	3.19	-31.95	-8.26
CCc1nc(CN(C)C2CCN(CCn3cc(C#N)cn3)C2)no1 (stereo not drawn) [DDD01304196]	41.4	-38.96	-6.12
CCc1cc(=O)n2nc(C3CCCN3C(=O)c3ccccn3)cc2[nH]1 (stereo not drawn) [DDD01057178]	18.85	-15.38	-0.805
Cc1[nH]n(C2CCCCC2)c2nc(C(C)(C)CN3CCOCC3)nc1-2 [DDD01254749]	-16.9	48.54	-3.64
Cc1ncc(CN2CCc3c([nH]c4cc(C5CC5)nn4c3=O)C2)n1C [DDD01058398]	47.1	42.53	6.62
CC(=O)N1CCCN(C(=O)CCOc2ccc(C(C)C)cc2)CC1 [DDD01298039]	52.5	36.9515	-13
Cc1[nH]n(C2CCS(=O)(=O)C2)c(=O)c1Cc1ccccc1Cl (stereo not drawn) [DDD01026964]	34.1	-0.8948	-45.665
Cn1ccc(C(=O)N2CCCC(c3cc(=O)n(C)[nH]3)C2)n1 (stereo not drawn) [DDD01060541]	36.4	2.044	-13.7
CCc1cc(=O)n2nc(C3CCN(C(=O)c4ccncc4)CC3)cc2[nH]1 [DDD01057177]	32.85	-9.67	3.51
CCc1c(C)[nH]c2cc(C3CCN(Cc4ccc(F)cc4)C3)nn2c1=O (stereo not drawn) [DDD01060568]	66.5	40.31	-18.6
COCC(=O)N1Cc2[nH]c3c(C)c(-c4cccs4)nn3c(=O)c2C1 [DDD01056747]	27.2	46.04	-4.81
COc1cc2c(cc1-c1nc3c[nH]n(C)c-3n1)OCO2 [DDD01248770]	28.7	21.97	-8.9
COCCCC(=O)N1CC(=O)Nc2cc(Br)ccc21 [DDD01075689]	-20.4	22.41	5.89
Cc1ccc(CN2CCc3c([nH]c4cc(C5CC5)nn4c3=O)C2)s1 [DDD01058491]	44.3	31.81	-3.69
Cc1[nH]n(-c2ccc(F)cc2)c2nnc(N)c1-2 [DDD01065623]	46.4	39.0185	13.6
CCCc1nn(C)c(N)c1-c1ccc2c(c1)OCO2 [DDD01074641]	27.6	5.918	-51.45
COc1cccc(Cn2nc(C)c3c(NC(=O)C(C)OC)[nH]nc32)c1 (stereo not drawn) [DDD01063202]	39.7	-10.78	-2.03
Cn1nc(C2CCC2)c(-c2ccc3c(c2)OCO3)c1N [DDD01074643]	64.7	14.0603	-42.27

SMILES	PbLuc primary screen (10uM): inhibition % (n=1) [1] [%]	PbLuc primary screen (2uM): inhibition % (n=1) [1] [%]	HepG2 toxicity primary screen (10uM): inhibition % (n=1) [2] [%]
Cc1[nH]n(C2CCCC2)c2nc(C(C)(C)CN3CCN(C)CC3)nc1-2 [DDD01248613]	49.4	34.18	-6.61
O=C(CNC(=O)N1CCc2c([nH]c3ccc(Cl)cc23)C1)N1CCOCC1 [DDD01035668]	18.2	-2.915	8.32
CCc1ccc(C(C)NC(=O)CCC2=NC(=C3N=CN=N3)NO2)cc1 (stereo not drawn) [DDD01068289]	38.8	-21.47	-1.98
Cc1[nH]c2cc(C3CCN(Cc4ccccc4F)C3)nn2c(=O)c1C (stereo not drawn) [DDD01060615]	61.7	28.64	5.52
COc1cc2c(cc1-c1nc3c[nH]n(C(C)C)c-3n1)OCO2 [DDD01249461]	7.31	60.13	-6.85
COc1cc(OC)c(-c2nc3c(C4CC4)[nH]n(C)c-3n2)cc1OC [DDD01244474]	41.8	-47.16	-5.02
CCc1nn2c(N)c(C#N)nnc2c1-c1ccc(OC)cc1 [DDD01035159]	22.9	19.08	-3.73
CCc1nn(C)c(N)c1-c1ccc2c(c1)OCO2 [DDD01074639]	53.6	37.53	-45.08
Clc1cccc(-c2cccc(N3CCC(NC4CCOCC4)CC3)c2)c1 [DDD01252000]	84	-46.68	-4.24
CCc1c(C)nn2c(=O)cc(C3CCN(C(=O)c4cnn(C)c4)C3)[nH]c12 (stereo not drawn) [DDD01056908]	9.3875	-18.64	4.85
CCn1[nH]cc2nc(-c3cc4c(cc3OC)OCO4)nc1-2 [DDD01244413]	-7.2	27.42	-2.99
Cc1[nH]n(C2CCS(=O)(=O)C2)c(=O)c1CCc1ccccc1 (stereo not drawn) [DDD01026977]	5.33	-33.83	-50.25
Cc1[nH]n(-c2ccccc2)c2nc(C(C)(C)CN3CCN(C)CC3)nc1-2 [DDD01252143]	8.08	38.49	-2.13
Cc1nc(=O)cc(CCNC(=O)CC[C@@H]2CCCN3CCCC[C@H]23)[nH]1 [DDD01256003]	44.8	42.6913	0.956
CCc1c(C)[nH]c2cc(C3CCN(Cc4cccc(F)c4)C3)nn2c1=O (stereo not drawn) [DDD01060569]	77.3	65.74	-6.43
Cc1ncc(CN2CCc3[nH]c4cc(C(C)(C)C)nn4c(=O)c3C2)n1C [DDD01058400]	-12.3	26.69	8.62
COc1cc(F)ccc1-c1nc2c(C3CC3)[nH]n(C)c-2n1 [DDD01248843]	-24.9	-27.89	-1.72
COCC(=O)Nc1[nH]nc2c1c(C)nn2Cc1cccc(OC)c1 [DDD01063147]	-14.8	27.76	-11.7
CCn1[nH]cc2nc(-c3ccc(OC)c(COC)c3)nc1-2 [DDD01253750]	-45.8	0.5819	6.34

SMILES	PbLuc primary screen (10uM): inhibition % (n=1) [1] [%]	PbLuc primary screen (2uM): inhibition % (n=1) [1] [%]	HepG2 toxicity primary screen (10uM): inhibition % (n=1) [2] [%]
CCc1c(C)nn2c(=O)cc(C3CCN(C(=O)c4ccccn4)C3)[nH]c12 (stereo not drawn) [DDD01056906]	44.95	-16.2	6.7
COCCC(=O)N1CCC(c2cc(=O)n(C)[nH]2)C1 (stereo not drawn) [DDD01060470]	0.301	15.3	-23.1
COc1cccc(C2=NN=CC2=C2NC(CN3CCCC3)=NO2)c1 [DDD01247208]	34	45.82	-23.2
CCc1c(C)[nH]c2cc(C3CCN(CCc4ccccc4)C3)nn2c1=O (stereo not drawn) [DDD01060567]	83.3	20.31	-20.1
Cc1nsc(N2CCCN(CC(=O)N(C)C3CC3)CC2)n1 [DDD01066804]	68.5	-11.55	-3.98
Cc1nnsc1C(=O)N1CCCCC1c1cc2[nH]c(C)c(C)c(=O)n2n1 (stereo not drawn) [DDD01059036]	19.3	-26.26	-5.93
CN(CCCc1ccccc1)C(=O)CCC1=NC(=C2N=CN=N2)NO1 [DDD01062165]	22	-4.851	-44.845
CCn1[nH]cc2nc(-c3cc(OC)c(OC)cc3OC)nc1-2 [DDD01254934]	26.5	13.04	-2.61
Cc1[nH]n(C2CCS(=O)(=O)C2)c(=O)c1Cc1cccc(Cl)c1 (stereo not drawn) [DDD01026994]	28.5	34.05	-46.865
Cc1ccc(S(=O)(=O)Cc2noc([C@@H]3C[C@@H](O)CN3C(C)C)n2)cc1 [DDD01025534]	44.5	0.1961	0.317
Cc1nc(N2CCCC2)ncc1-c1cc(=O)n2ncnc2[nH]1 [DDD01038581]	16.8	10.62	10.6
Cc1[nH]n(C2CCS(=O)(=O)C2)c(=O)c1Cc1ccc(Br)cc1 (stereo not drawn) [DDD01026979]	43.4	14.54	-41.615
CCc1c(C)nn2c(=O)cc(C3CCN(C(=O)C4CC4)C3)[nH]c12 (stereo not drawn) [DDD01057056]	26.6	11.53	1.97
CCC(=O)Nc1[nH]nc2c1c(C)nn2Cc1cccc(OC)c1 [DDD01063148]	-31	15.82	-9.24
CN(Cc1ccc(F)c(F)c1)C(=O)CCC1=NC(=C2N=CN=N2)NO1 [DDD01062114]	55.4	6.397	-43.56
COCCC(=O)N1Cc2[nH]c3c(C)c(-c4cccs4)nn3c(=O)c2C1 [DDD01056578]	-5.78	-12.93	-1.19
CCc1c(C)nn2c(=O)cc(C3CCN(C(=O)c4ccn(C)n4)C3)[nH]c12 (stereo not drawn) [DDD01056907]	3.623	-25.98	7.915
COc1cc2c(cc1-c1nc3c[nH]n(C(C)C(C)C)c-3n1)OCO2 (stereo not drawn) [DDD01255421]	31.9	7.665	8.61
Cn1cc(C(=O)N2CCCC(c3cc(=O)n(C)[nH]3)C2)cn1 (stereo not drawn) [DDD01060486]	19.6	27.39	-21.6
